# Screen size: about 44,000 compounds; fewer than 10 were called active. Calls come from the whole dose curve; as a rule, active = well fitted inhibition curve with a large enough effect; inconclusive = small, poorly fitted or top-dose-only effect; inactive = flat fitted curve, though single readings scatter. Not all results are given here.
# Target: Tumor susceptibility gene 101 protein (Homo sapiens) (UniProt Q99816)
# Test: qHTS Validation Assay for Inhibitors of HIV-1 Budding by Blocking the Interaction of PTAP/TSG101: Sytravon Library Screen; for activity change, negative = inhibition: 0% is about no effect
# Conditions: Fluorescence polarization, FITC-PTAP peptide/Tsg101, 20 min; series mostly up to 115 µM; activity change, negative = inhibition: at the top concentration
# Text: Stages of the HIV-1 replication cycle, specifically virus assembly and release, provide underexploited targets for the development of novel antiviral inhibitors. The late stages of HIV-1 replication are mediated by the Gag precursor protein, Pr55Gag. Expression of Pr55Gag is both necessary and sufficient for the production of virus-like particles from Gag-expressing cells. The Gag protein hijacks key host proteins involved in endocytic machinery of the host cell to promote endosomal processing and viral budding. The budding process requires a direct interaction between a […] (PTAP) motif in the p6 domain of Gag and the cellular endosomal sorting protein known as Tsg101. In this way, the Gag PTAP motif promotes the host cells to recruit viral particles to the plasma membrane where the new viral particles are released, effectively turning the host cells into viral factories. A fluorescence polarization assay has been developed to quantitatively measure the PTAP-Tsg101 interaction which can be used to screen for inhibitors of this interaction. This assay was run against the NCGC Sytravon Library collection. NIH Molecular Libraries Probe Production Network [MLPCN] NIH Chemical Genomics Center [NCGC] Grant: R03 MH087464-01A1 PI Name: Dr. Eric Freed, NCI
# Two uL of the Tsg101 binding domain in buffer (10 mM HEPES pH 7.5; 0.15 M NaCl, 0.01% Tween 20; 3 mM EDTA;0.1 mM TCEP) was dispensed into Greiner black MB 1536-well plates (final concentration 10 uM). Then, 23 nL of compounds or DMSO were delivered to each well using a pin tool. Finally, 2 uL of a FITC-labeled peptide containing the PTAP motif (1) in the same buffer was dispensed (50 nM final concentration) and the binding was allowed to proceed for 20 min. at r.t. Fluorescent polarization was determined using FITC excitation and polarized emission filters on a Perkin Elmer Envision. Assay cut-off (positive/negative criteria): Actives defined by CRC class, <25 µM; Efficacy <60% inhibition. The total fluorescent intensity from S and P channels will be used to flag fluorescent compounds.
# Potency is the fitted concentration of half-maximal effect.
# Sequence of Tumor susceptibility gene 101 protein (Homo sapiens) (Q99816 whole entry, looked up): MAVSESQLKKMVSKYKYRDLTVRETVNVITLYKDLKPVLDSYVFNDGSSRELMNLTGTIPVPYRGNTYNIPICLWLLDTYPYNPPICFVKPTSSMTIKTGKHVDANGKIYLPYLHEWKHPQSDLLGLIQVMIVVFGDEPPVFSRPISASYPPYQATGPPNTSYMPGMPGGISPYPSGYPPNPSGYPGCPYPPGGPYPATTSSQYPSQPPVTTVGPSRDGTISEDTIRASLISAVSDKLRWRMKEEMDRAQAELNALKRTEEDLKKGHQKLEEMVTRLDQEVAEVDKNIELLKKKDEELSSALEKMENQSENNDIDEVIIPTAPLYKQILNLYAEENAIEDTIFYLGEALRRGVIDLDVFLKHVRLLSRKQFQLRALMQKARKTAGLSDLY
Structure (SMILES),"activity change, negative = inhibition",Potency
CC(=O)c1ccc(NC(=O)CSc2c(C(C)C)cnc3c2c(=O)n(C)c(=O)n3C)cc1,-0.533% (inactive),
CCCCOc1ccc(CN2C(=O)C(=O)c3cc(Br)cc(C)c32)cc1OC,3.1% (inactive),
COc1ccc2c(c1)Cc1sc(NC(=O)c3ccccc3Br)nc1-2,-15.5% (inactive),
CCOc1ccc(NC(=O)c2cc(S(=O)(=O)N3CCCC3)c[nH]2)cc1,-8.6% (inactive),
COc1ccc(OCc2ccc(-c3nc(C#N)c(N4CCN(c5ccccc5)CC4)o3)o2)cc1,-0.55% (inactive),
Cc1nn(-c2ccc(N3CCCCC3)nn2)c(C)c1CCC(=O)NCc1ccccc1F,1.09% (inactive),
COc1ccccc1C(=O)Nc1c(C(=O)N(C)Cc2ccccc2)sc2nc(C)c(Cl)c(C)c12,-1.59% (inactive),
CCc1cc2c(cc3c(=O)n(CC(=O)N4CCN(c5cc(Cl)ccc5C)CC4)ncn32)s1,-5.09% (inactive),
COc1cc(OC)c(NC(=O)c2cnc(N3CCCC3)nc2C)cc1Cl,-0.674% (inactive),
O=C(CCS(=O)(=O)c1cc(Br)cc2c1N(C(=O)C1CC1)CC2)Nc1ccc(C(F)(F)F)cc1,0.0494% (inactive),
CCOc1ccc(C2C(=O)N(C3CCCCC3)CC(=O)N2CCC2=CCCCC2)cc1OC (centres undefined),-8.4% (inactive),
COc1cccc(C(=O)Nc2ccc(-c3cc(C(F)(F)F)nn3-c3ccccc3)cc2)c1,-5.37% (inactive),
CCOC(=O)C1CCC(CN(Cc2ccc(OC)cc2)S(=O)(=O)c2ccc(F)c(C(=O)Nc3cc(C)ccc3C)c2)CC1 (centres undefined),-0.621% (inactive),
CCOC(=O)C(Cc1ccccc1)NC(=O)CCc1c(C)nc2c(c(C)nn2-c2ccc(C)c(C)c2)c1C (centres undefined),-0.632% (inactive),
CCOc1ccccc1C(=O)Nc1ccc2c(c1)N(C)C(=O)c1ccccc1S2,-5.55% (inactive),
COc1ccc(CNC(=O)CS(=O)Cc2nc(-c3cccc(C)c3)oc2C)cc1 (centres undefined),0.25% (inactive),
CCOC(=O)c1ccc(NC(=O)CCS(=O)(=O)c2ccc3c(c2)oc(=O)n3C)cc1,4.41% (inactive),
CCc1nn(CC(=O)Nc2cc(C)cc(C)c2)c(=O)c2cc3sccc3n12,2.57% (inactive),
COc1cc(C(=O)N2CCN(c3ccc(Nc4ccc(C)cc4)nn3)CC2)cc(OC)c1OC,-0.737% (inactive),
Cc1ccc(OCC(=O)OCc2cc(=O)n3nc(C4CC4)sc3n2)cc1,-7.51% (inactive),
COc1ccc(NC(=O)c2sc3nc[nH]c(=O)c3c2C)cc1,2.47% (inactive),
COc1cc(CN(C(=O)c2ccccc2Br)c2ccccn2)cc(OC)c1OC,1.54% (inactive),
CSc1ccc(CCNC(=O)c2ccc3c(c2)nc2n3CCOC2)cc1,1.68% (inactive),
COc1ccc(CCN2C(=O)c3oc4cc(C)cc(C)c4c(=O)c3C2c2ccccc2F)cc1OC (centres undefined),-1.25% (inactive),

Structure (SMILES),"activity change, negative = inhibition",Potency
CCOC(=O)N1CCc2c(sc3c2c(=O)n(-c2ccc(CC)cc2)c(=O)n3C)C1,0.351% (inactive),
COC(=O)CN1C(=O)CSc2ccc(S(=O)(=O)Nc3cc(C)ccc3C)cc21,0.45% (inactive),
COc1ccc(Cc2nc3ccc(C(=O)NCc4ccccc4C)cc3o2)cc1,0.514% (inactive),
COc1ccc(CNC(=O)c2cc3c(=O)[nH]c4ccccc4c3s2)cc1,-0.283% (inactive),
Cc1nc2ccc(S(=O)(=O)N(CC(=O)Nc3ccc(F)cc3)Cc3ccccc3)cc2s1,1.33% (inactive),
CCOc1ccc(NC(=O)Cn2c(=O)n(CCCC(=O)NCc3ccc4c(c3)OCO4)c(=O)c3ccccc32)cc1,-2.28% (inactive),
CC(=O)Nc1ccc(NC(=O)C2CCCN(S(=O)(=O)c3ccc4c(c3)CCCC(=O)N4)C2)cc1 (centres undefined),-4.99% (inactive),
O=C(c1cc(-c2ccc(F)cc2)on1)N1CCN(c2ccc(F)cc2)CC1,-0.644% (inactive),
Cc1ccc(S(=O)(=O)c2nc(-c3cccs3)oc2N2CCCCC2)cc1,-7.31% (inactive),
CCOc1cccc(C(=O)Nc2nnc(S(=O)(=O)N(C)c3ccc(C)cc3)s2)c1,4.37% (inactive),
COc1ccc(-n2ccnc(NCCc3ccc(Cl)cc3)c2=O)cc1OC,-3.87% (inactive),
COc1ccc(NC(=O)CN2CCCN(Cc3ccccc3)S2(=O)=O)cc1,4.58% (inactive),
COc1cccc(C(=O)c2sc3nc(-c4ccccc4)cc(C(F)(F)F)c3c2N)c1,,28.2 µM (active)
Cc1cn(C)c(CC(=O)NCc2ccccc2)c1C(=O)O,-6.7% (inactive),
COc1ccccc1-c1ccnc2[nH]n(-c3ccccc3)c(=O)c12,-10.8% (inactive),
O=C(COc1ccccc1F)Nc1ccc(C(=O)OCc2cc(=O)n3nc(C4CC4)sc3n2)cc1,-2.26% (inactive),
COc1ccccc1Nc1nc(N)nc(N)c1S(=O)(=O)c1ccccc1,2.79% (inactive),
CCCCNC(=O)c1cc(-c2ccc(Cl)c(Cl)c2)on1,0.656% (inactive),
Cc1ccc(C(=O)Nc2ccc(C(=O)O)cc2)cc1S(=O)(=O)Nc1ccccc1,-1.08% (inactive),
COc1cccc(CNC(=O)CCc2nc(-c3ccc(C)cc3)no2)c1,0.0869% (inactive),
O=C(c1cccc(Br)c1)N1CCN(Cc2cc(=O)n3nc(-c4ccccc4)sc3n2)CC1,-0.0587% (inactive),
COc1ccc(Cl)cc1NC(=O)CSc1nc(=O)[nH]c2c1CCCC2,-2.93% (inactive),
CCc1cccc(C)c1NS(=O)(=O)c1ccc(-c2cc(C)no2)s1,0.67% (inactive),
Cc1cc(Nc2cccc(C(F)(F)F)c2)nc2ccc(NC(=O)c3ccc(=O)[nH]c3)cc12,1.63% (inactive),

Structure (SMILES),"activity change, negative = inhibition",Potency
COc1ccc(S(=O)(=O)c2c(Nc3cccc(Cl)c3)sc(C(=O)c3ccccc3)c2N)cc1,1.26% (inactive),
CSc1nn(Cc2cccc(C)c2)c(N)c1S(=O)(=O)c1ccccc1,5.53% (inactive),
CCOC(=O)c1ccc(NC(=O)C2CCN(S(=O)(=O)c3ccc4c(c3)CCCC(=O)N4)CC2)cc1,-0.0606% (inactive),
CCSc1ncc(Cl)c(C(=O)Nc2c(C(=O)c3ccccc3)oc3ccccc23)n1,0.154% (inactive),
CCOCCCNC(=O)c1c(NC(=O)Cc2coc3c(C)c(C)ccc23)sc2c1CCC2,-5.83% (inactive),
CC1(C)N=C(SCc2ccccc2Cl)c2ccccc2N1,-5.04% (inactive),
O=C(COCc1cc(-c2ccc3c(c2)OCO3)on1)N1CCN(c2cccc(Cl)c2)CC1,1.37% (inactive),
Cc1ccccc1-n1c(=O)c2ccccc2n(Cc2ccc(F)cc2)c1=O,-2.61% (inactive),
CCCCCCn1nnc2sc(-c3ccccc3)cc2c1=O,1.81% (inactive),
CCC(=O)Nc1ccccc1-c1nc2ccccc2n(CC(=O)Nc2ccc(C)c(C)c2)c1=O,-2.55% (inactive),
CC1CCc2noc(NC(=O)c3ccc([N+](=O)[O-])cc3)c2C1 (centres undefined),12.5% (inactive),
O=C(Nc1ccc2nc(SCC(=O)N3CCCc4ccccc43)sc2c1)c1ccc(F)cc1,7.03% (inactive),
CCOC(=O)c1[nH]c(C)c(CCC(=O)NCc2ccccc2C)c1C,1.29% (inactive),
Cc1nnc(N2CCC(C(=O)Nc3ccc(F)cc3)CC2)c2nn(-c3ccc(Cl)cc3)c(C)c12,-0.22% (inactive),
O=C(CN1C(=O)COc2ccc(S(=O)(=O)N3CCCCCC3)cc21)N1CCN(c2cccc(C(F)(F)F)c2)CC1,-1.98% (inactive),
CCCN1C(=O)C(O)(CC(=O)c2ccc(CC)cc2)c2cc(Br)ccc21 (centres undefined),-0.282% (inactive),
O=C(NC1CC(=O)N(c2ccc(Cl)cc2)C1)C1CCCC1 (centres undefined),1.05% (inactive),
CC1CCCN(Cc2c(O)ccc3c(=O)c(Oc4ccc(C(C)(C)C)cc4)c(C(F)(F)F)oc23)C1 (centres undefined),-0.105% (inactive),
O=C(NCCC1=CCCCC1)c1ccc2c(c1)N(Cc1ccccc1F)C(=O)c1ccccc1S2(=O)=O,-0.0457% (inactive),
COc1cc(CNCCSc2nnnn2C)ccc1OCc1ccc(Cl)cc1Cl,-9.59% (inactive),
COc1ccc(-c2nc3sc(CCNS(=O)(=O)c4ccc(F)c(C)c4)c(C)n3n2)cc1,-2.15% (inactive),
Cc1cc(C)c(NC(=O)CN2C(=O)c3cccnc3Oc3ccc(Cl)cc32)c(C)c1,0.363% (inactive),
Cc1cc(C)c2oc(C(=O)Nc3c(C(=O)Nc4ccccc4)oc4ccccc34)cc(=O)c2c1,-3.4% (inactive),
COc1ccc(N2C(=O)CS(=O)(=O)C23C(=O)N(Cc2ccc(C)cc2)c2ccccc23)cc1Cl (centres undefined),2.62% (inactive),

Structure (SMILES),"activity change, negative = inhibition",Potency
COc1ccccc1CNC(=O)c1ccc(NC(=O)N2CC(C)Sc3ccccc32)cc1 (centres undefined),-5.63% (inactive),
Cc1ccc(NC(=O)CSc2nnc3[nH]c(=O)cc(C)n23)cc1Cl,-1.4% (inactive),
CCc1ccccc1N(C)C(=O)C1CCCN(c2ncnc3onc(-c4ccc(F)cc4)c23)C1 (centres undefined),-3.7% (inactive),
CN1CCN(c2oc(-c3ccc(COc4ccc(Cl)cc4)o3)nc2C#N)CC1,-1.61% (inactive),
COc1ccc(CCNC(=O)CN2C(=O)COc3ccc(S(=O)(=O)N4CCCC4)cc32)cc1OC,-6.56% (inactive),
Cc1cccc(-c2nc(SCC(=O)Nc3cc(C)on3)c3c(=O)n(C)c(=O)n(C)c3n2)c1,-8.93% (inactive),
COc1cccc(N2CCN(C(=O)CCCCCn3c(=O)[nH]c4ccccc4c3=O)CC2)c1,-2.04% (inactive),
Cc1ccc(C)c(N2CCN(S(=O)(=O)c3ccc4c(c3)C(C(C)C)C(=O)N4)CC2)c1 (centres undefined),-7.65% (inactive),
CCc1ccc(CNC(=O)c2ccc(CS(=O)c3ccc(Br)cc3)o2)cc1 (centres undefined),-1.78% (inactive),
CCOC(=O)c1c(NC(=O)c2ccc(S(=O)(=O)N(CC)CC)cc2)sc2c1CCCCC2,-4.85% (inactive),
CCc1ccc(S(=O)(=O)Nc2cc3c(C(=O)OCc4ccccc4)c(C)oc3c3ccccc23)cc1,8.08% (inactive),
Cn1c(=O)c2c(-c3ccccc3Br)n(Cc3ccccc3)cc2n(C)c1=O,-2.21% (inactive),
O=C(CNS(=O)(=O)c1cccs1)N1CCN(c2ccccc2Cl)CC1,1.11% (inactive),
Cc1ccc(Cl)cc1N1CCN(C(=O)c2cccn3c(=O)c4cc(Cl)ccc4nc23)CC1,1.96% (inactive),
Cc1ccc(OCCSc2nc(-c3cccs3)nc3cc(=O)[nH]n23)cc1Cl,0.193% (inactive),
COc1ccccc1N1CCN(C(=O)C2CCN(S(=O)(=O)c3c(C)noc3/C=C/c3ccc(C)cc3)CC2)CC1,0.416% (inactive),
Cc1ccc(NC2=C(c3ccc(C(F)(F)F)cc3)C(=O)c3ccccc32)cc1F,-2.86% (inactive),
CC(=O)N1c2ccc(S(=O)(=O)N3CCCCCC3)cc2CC1C(=O)NCc1ccccc1C (centres undefined),1.47% (inactive),
O=C(c1ccco1)n1nc(-c2ccc(Cl)cc2)nc1NCc1ccccc1,-4.62% (inactive),
COc1cccc(C(=O)NCC(=O)OCc2cc(=O)n3ccsc3n2)c1,1.45% (inactive),
O=C(Nc1ccc2oc(-c3ccc(O)c(Br)c3)nc2c1)c1cc2ccccc2o1,-4.46% (inactive),
N#Cc1nc(/C=C/c2ccc(F)cc2)oc1NC1CCCCC1,0.943% (inactive),

# Reference: PubChem BioAssay AID1347069 (National Center for Advancing Translational Sciences (NCATS), 2019)
